The subject of this experiment is T1, TAK1.
T1 construct: gene MAP3K7
Conditions: concentration: 1 μM,replicates: in singlicate; n = 1.
On to `CN1CCN(CCCNc2nccc(-c3c(-c4ccc(F)cc4)nn4cc(C(N)=O)ccc34)n2)CC1` [GW622475], for which the “%Inh” value is 29%.

In the case of `C[C@@H]1CNc2c(sc3ccc4nc(-c5ccc(O)cc5)ccc4c23)C(=O)N1`, the “%Inh” value was found to be 44%.

For the compound `CCn1c(-c2nonc2N)nc2cncc(Br)c21` [SB-738004], the “%Inh” value worked out at 68%.

As for `C[C@@H]1CCN(C(=O)N2CCCC2)C[C@@H]1N(C)c1ncnc2[nH]ccc12`, the “%Inh” value was found to be 43%.

On to `CS(=O)c1ccc(-c2coc3ccc(-c4n[nH]c(=O)o4)cc23)cc1` (stereo not shown), for which the “%Inh” value was found to be 30%.

In the case of `CCn1c(-c2nonc2N)nc2cncc(CNC3CCNCC3)c21.Cl` [SB-747651], the “%Inh” value is given as 0%.

As for `C[C@@H](Oc1cc(-n2cnc3cc(-c4cnn(C)c4)ccc32)sc1C(N)=O)c1ccccc1Cl` [GSK580432], the “%Inh” value worked out at 0%.

As to `CN1CCN(CCNc2nc3cc(Oc4ccc(NC(=O)Nc5cc(C(F)(F)F)ccc5F)cc4)ccc3[nH]2)CC1.Cl.Cl` [GW768504], the “%Inh” value was found to be 0%.

For the compound `CCNCC(Cc1ccccc1)NC(=O)c1cc(Br)c(-c2ccnc3[nH]ccc23)s1.Cl.Cl` (stereo not shown) [GSK1383280], the “%Inh” value came to 19%.

On to `CCCC(=O)Nc1n[nH]c2ncccc12` [SB-601436], for which the “%Inh” value came out at 0%.

For `COc1cccc(C2=C(Nc3cccc(Cl)c3)C(=O)NC2=O)c1` [SB-341556], the “%Inh” value amounted to 3%.

On to `C[C@@H]1CNc2c(sc3ccc4nc(-c5ccncc5)ccc4c23)C(=O)N1`, for which the “%Inh” value was determined as 62%.

With `CC(=O)c1c(-c2ccncc2)[nH]c(-c2ccncc2)c1C` [GW493036], the “%Inh” value is 19%.

With `CCN1CCN(CCCC(=O)Nc2n[nH]c3nc(-c4ccc(O)cc4)c(Br)cc23)CC1` [SB-731579], the “%Inh” value is listed as 11%.

Regarding `O=c1[nH]cc(-c2ccc(O)cc2)c2sc(-c3ccncc3)cc12` [GSK1033723], the “%Inh” value is 11%.

Turning to `Nc1nccc(-c2ccc3c(N)n[nH]c3c2)n1` [GSK1034945], the “%Inh” value is 8%.

Consider `COC(=O)c1cccc(NC(=O)NC2CCN(c3ccnc(NCc4ccc(F)cc4)n3)CC2)c1` [GSK1379860], for which the “%Inh” value is 0%.

With `COc1cc2nccc(Nc3ccc(Oc4ccccc4)cc3)c2cc1OC.Cl` [GI261656], the “%Inh” value is 0%.

As for `Cn1ccc2ncnc(Oc3ccc(NC(=O)Nc4cccc(C(F)(F)F)c4)c(Cl)c3)c21`, the “%Inh” value is recorded as 31%.

As for `CNC(=O)c1ccccc1Nc1nc(Nc2cccc(CS(C)(=O)=O)c2)ncc1C.O=CO` [GSK1520489], the “%Inh” value was determined as 96%.

For `Cc1cccc2c(-c3ccncc3)c(-c3ccc(F)cc3)nn12.Cl` [GW461487], the “%Inh” value was found to be 0%.

With `Cc1nnc(-c2ccc3occ(-c4ccc(S(C)=O)cc4)c3n2)o1` (stereo not shown), the “%Inh” value turned out to be 0%.

Turning to `OCCn1cc(-c2cnc3nnn(Cc4ccc5ncccc5c4)c3n2)cn1`, the “%Inh” value was found to be 12%.

Consider `COC(=O)c1cccc(NC(=O)NC2CCN(c3ccnc(Nc4cc(OC)c(OC)c(OC)c4)n3)C2)c1` (stereo not shown) [GSK1379767], for which the “%Inh” value stood at 12%.

`O=C(Nc1cccc(C(F)(F)F)c1)c1cccc(Oc2ccc3nccn3n2)c1`: the “%Inh” value was 4%.

As for `Cc1cccc(-c2nc(Nc3ccncc3)c3sccc3n2)n1` [GW869641], the “%Inh” value was 44%.

For `COc1cc2ncn(-c3cc(OCC4CCCCC4)c(C(N)=O)s3)c2cc1OC` [GSK204559], the “%Inh” value is listed as 96.5%.

In the case of `Cn1cc(-c2cccc3c(N)c(C(N)=O)nnc23)cn1`, the “%Inh” value is 21%.

In the case of `NC(=O)Nc1sc(-c2ccc(F)cc2)cc1C(N)=O` [GW789449], the “%Inh” value is 75%.

With `c1ccc(Oc2ccc(Nc3ccnc4ccc(-c5ccccn5)cc34)cc2)cc1` [GW407034], the “%Inh” value stood at 0%.

Take `Cn1ccc2ncnc(Oc3ccc(NC(=O)Nc4cnn(C(C)(C)C)c4)c(Cl)c3)c21`: the “%Inh” value came out at 85%.

As for `Cc1ccc(Nc2ccnc(Nc3ccc4c(c3)CS(=O)(=O)C4)n2)cc1O.Cl` [GW579362], the “%Inh” value stood at 99.5%.

As to `Cc1ccc(C(=O)Nc2ccc(Oc3ccc4nc(NC(=O)C5CC5)cn4c3)c(F)c2)c(=O)n1-c1ccccc1`, the “%Inh” value is 0%.

On to `CC(C(=O)NC1CCN(c2ccnc(Nc3ccc(F)cc3)n2)C1)c1ccc(Cl)cc1` (stereo not shown) [GSK1379713], for which the “%Inh” value is recorded as 0%.

For `COC(=O)Nc1nc2cc(Oc3ccc(NC(=O)Nc4cc(C(F)(F)F)ccc4Cl)cc3)ccc2[nH]1.Cl` [GW697465], the “%Inh” value is reported as 62%.

As for `CCOC(=O)N1CCC(n2cnc(-c3ccc(F)cc3)c2-c2ccnc(N)n2)CC1` [SB-219952], the “%Inh” value is listed as 42%.

For the compound `Cn1ccc2ncnc(Oc3ccc(NC(=O)Nc4cc(C(C)(C)C)on4)c(Cl)c3)c21`, the “%Inh” value is recorded as 81%.

These data come from paper PMC5540273 (PLoS ONE, 2017).
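Further: KINOMEscan kinase panel screen.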
